# Laboratory results: PubChem BioAssay AID463173 (ICCB-Longwood Screening Facility, Harvard Medical School, 2010)
# The whole screen tested about 52,000 compounds, of which about 4,300 (8.3%) were called active. No stated cut-off is given here; in the data, active means survival mostly below about 52% (no sharp cut-off); inactive means mostly above about 56%. The full list was thinned out, with actives kept by preference.
# Tested on: DeltatarO mutant
# Experiment: S. aureus survival, RN4220 and DeltatarO strains – OD600, teichoic acid synthesis inhibitors, primary screen (AID 463173)
# Conditions: S. aureus RN4220 wild type/DeltatarO growth, OD600, 18 h, stronger effect = lower value, screened at 18.75 µg/mL (by protocol)
row,Compound,survival
1,CCOc1cc(/C=C(\C#N)C(=O)Nc2ccc(C)cc2)ccc1OCc1cc(=O)n2nc(CC)sc2n1,68% (inactive)
2,COC(=O)C1=C(C)NC2=C(C(=O)c3ccccc32)C1c1ccc(O)c(OC)c1 (stereo not given),85% (inactive)
3,CCn1c(=O)cc(OCC(=O)N(C)c2cc(Cl)ccc2C)c2ccccc21,55% (active)
4,COc1ccc(-c2cc(C(F)(F)F)nc(NCc3ccccc3)n2)cc1,-4% (active)
5,CCOC(=O)c1cc2c(=O)n3ccccc3nc2n(CC2CCCO2)c1=NC(=O)c1ccc(F)cc1 (stereo not given),54% (inactive)
6,CCOC(=O)c1cc(-c2ccccc2)n(CC(=O)NC(C)c2ccccc2)c1C (stereo not given),91% (inactive)
7,COC(=O)c1ccc(C2Nc3c(C)cccc3-c3cc(C)nn32)cc1 (stereo not given),74% (inactive)
8,O=C(NCc1ccccc1Cl)c1c2c(nc3ccccc13)C(=O)N(C1CCCCC1)C2,92% (inactive)
9,CCOC(=O)c1ccc(Nc2ncnc3c2cnn3-c2cccc(Cl)c2)cc1,75% (inactive)
10,COc1ccc(Cc2nc3ccccc3n2Cc2ccccc2C)cc1,-3% (active)
11,COc1cccc(CN(C(=O)c2oc3cc(C)ccc3c2C)C2CCS(=O)(=O)C2)c1 (stereo not given),57% (inactive)
12,COC(=O)CC1Oc2ccc(Cl)cc2-n2cc(-c3ccc(F)cc3)nc21 (stereo not given),90% (inactive)
13,CC1(c2ccccc2)CC(C)(C)N(C(=O)c2ccccc2Cl)c2ccccc21 (stereo not given),-4% (active)
14,CN(C(=O)c1cc2nc(-c3ccco3)cc(C(F)(F)F)n2n1)C12CC3CC(CC(C3)C1)C2,110% (inactive)
15,COC(=O)c1ccc(Cn2nc(-c3ccc(C)c(C)c3)ccc2=O)cc1,67% (inactive)
16,COc1ccc(-c2nc3ccccc3s2)cc1NC(=O)c1cccc([N+](=O)[O-])c1C,38% (active)
17,O=C(Cn1nc(C(F)(F)F)c2c1CCCC2)Nc1ccc(F)c(Cl)c1,62% (inactive)
18,Cc1ccc(S(=O)(=O)N(CC(=O)Nc2ccc(C(C)C)cc2)Cc2ccccc2)cc1,54% (inactive)
19,O=S(=O)(c1ccc2nc(N3CCN(c4cccc(Cl)c4)CC3)ccc2c1)N1CCCCC1,81% (inactive)
20,Cn1c(Oc2cccc(Cl)c2)nc2c1c(=O)n(Cc1ccccc1Cl)c(=O)n2C,66% (inactive)
21,COc1ccccc1NC(=O)Cn1c(=O)n(Cc2ccccc2)c(=O)c2ccccc21,75% (inactive)
22,Cc1ccc(CNC(=O)NCc2noc3ccc(C)cc23)cc1,47% (inactive)

row,Compound,survival
1,Cc1ccc(C(C(=O)NC2CCCCC2)N(C)Cc2ccccc2)cc1 (stereo not given),-3% (active)
2,Cc1nn(S(=O)(=O)c2ccccc2)c(C)c1S(=O)(=O)N1CCC(C)CC1,72% (inactive)
3,COC(=O)c1c(NC(=O)c2cccc(OC)c2)sc2c1CCC(C(C)(C)C)C2 (stereo not given),43% (active)
4,COC(=O)C1=CNC=C(C(=O)OC)C1c1ccc(Cl)cc1,88% (inactive)
5,CN(C)/C=C(\C#N)c1nc2ccccc2[nH]1,73% (inactive)
6,CC(=O)Nc1nonc1-c1nnc(SCc2ccccc2Cl)n1C,42% (active)
7,CCOc1ccc(C(=O)NCC(c2ccc3c(c2)OCO3)N2CCN(c3ccc(F)cc3)CC2)cc1 (stereo not given),87% (inactive)
8,COc1ccc(N2CC(C(=O)NCc3nnnn3-c3ccc(C)c(C)c3)CC2=O)cc1 (stereo not given),69% (inactive)
9,COc1ccc(Cl)cc1NC(=O)CN1Cc2ccccc2C1=O,100% (inactive)
10,Cc1cccc(OCCSc2nc3ccccc3n2CC(=O)N2CCCCC2)c1C,28% (active)
11,CCc1nc2sc3c(N4CCCCC4)ncnc3c2c2c1CCCC2,175% (inactive)
12,O=C(/C=C/c1ccco1)OCCN1CCOCC1,69% (inactive)
13,COC(=O)c1c(NC(=O)CCCOc2ccc(C)cc2)sc2c1C(C(=O)OC)CC2 (stereo not given),44% (inactive)
14,COc1cc(C(=O)N2CCC(c3ccncc3)CC2)cc(OC)c1OC,88% (inactive)
15,COc1cccc(OCCn2c(-c3ccc(Br)cc3)nc3ccccc3c2=O)c1,82% (inactive)
16,Cc1ccc(Cl)cc1-n1c(=O)cc(N2CCN(c3ccccc3)CC2)[nH]c1=O,92% (inactive)
17,Cc1nc2cc(-c3ccccc3)nn2c(C)c1CCC(=O)Nc1ccc(F)cc1F,61% (inactive)
18,COc1ccc(OC)c(NC(=O)c2ccc3c(SCC(=O)O)c4c(nc3c2)CCCC4)c1,64% (inactive)
19,CN(C)c1ccc(CNC(=O)CCCN2C(=O)c3cccnc3Oc3ccc(Cl)cc32)cc1,81% (inactive)
20,Nc1nn(-c2ccccc2)nc1C(=O)OCc1c(F)cccc1Cl,28% (active)
21,COc1ccc(NS(=O)(=O)c2ccc(N3CCCCS3(=O)=O)cc2)cc1Cl,71% (inactive)
22,CCCCn1cc(S(=O)(=O)c2ccccc2)c(=O)c2cc(F)c(N3CCC(C)CC3)cc21,68% (inactive)

row,Compound,survival
1,O=C(c1ccc2c(Cl)c3c(nc2c1)CCCC3)N1CCN(c2cccc(Cl)c2)CC1,65% (inactive)
2,CCN(c1ccccc1C)S(=O)(=O)c1nnc(NC(=O)c2ccc(OC)c(OC)c2)s1,40% (active)
3,CCCCC(CC)C(=O)Nc1nnc(C(C)C)s1 (stereo not given),91% (inactive)
4,Cc1coc2cc3oc(=O)c(CC(=O)NCCc4ccccc4)c(C)c3cc12,84% (inactive)
5,COC(=O)c1ccc([C@H]2Nc3ccc(S(=O)(=O)Nc4ccc(C)cc4)cc3[C@H]3C=CC[C@H]32)cc1,60% (inactive)
6,Cc1cc(S(=O)(=O)N(C)Cc2ccccc2)ccc1-n1cnnn1,81% (inactive)
7,CCOC(=O)C1CCN(C(=O)Cn2ncc3c([nH]c4ccc(C)cc43)c2=O)CC1,72% (inactive)
8,CC(C)c1nn2c(=O)cc(COC(=O)CNC(=O)c3ccccc3Cl)nc2s1,125% (inactive)
9,Cc1ccc(C2C=C(c3ccc(Cl)cc3)Nc3nc(NS(=O)(=O)c4ccccc4)nn32)cc1 (stereo not given),62% (inactive)
10,Cc1ccc(Nc2cc(C)c(C#N)c3nc4ccccc4n23)c(C)c1,38% (active)
11,CC1=NN(c2ccc(N)cc2)C(=O)C1,107% (inactive)
12,CCOc1ccc(C(=O)Nc2c(C(=O)Nc3ccccc3OC)oc3ccccc23)cc1OCC,65% (inactive)
13,O=C(CN1C(=O)COc2ccc(S(=O)(=O)N3CCCCCC3)cc21)N1CCN(c2ccc(F)cc2)CC1,67% (inactive)
14,O=C(c1ccc(F)cc1F)N1CCC(c2noc(-c3ccc(S(=O)(=O)N4CCCC4)cc3)n2)CC1,97% (inactive)
15,COc1ccc(-c2cn3c(n2)sc2cc(C(=O)NCC(C)c4ccccc4)ccc23)cc1 (stereo not given),65% (inactive)
16,COC(=O)c1ccc(NS(=O)(=O)c2ccc3c(c2)n(C)c(=O)c(=O)n3C)cc1,79% (inactive)
17,O=C(CCn1c(=O)c2cccn2c2ccc(F)cc21)NCCc1ccc(Cl)cc1,50% (inactive)
18,COc1ccc(NC(=O)CSc2nc3ccccc3n2CC(=O)N(C)c2ccc(F)cc2)cc1,87% (inactive)
19,CCc1ccccc1NC(=O)CN1C(=O)C2CCCN2c2ccc(S(=O)(=O)N(CC)CC)cc21 (stereo not given),72% (inactive)
20,COc1ccc(CCn2c3c(c(=O)[nH]c2=O)C(NC(=O)c2ccccc2F)(C(F)(F)F)C(=O)N3)cc1OC (stereo not given),60% (inactive)
21,COc1ccc(C2c3c(-c4ccccc4O)n[nH]c3C(=O)N2CCc2ccccc2)cc1 (stereo not given),21% (active)
